Giardia kill: Small Molecules that selectively kill Giardia lamblia: qHTS; Giardia lamblia trophozoite viability; activity change, % at 7.66 µM, hits read low; actives 0.15% (n = 340,000); in the data active = activity change below about -80%; inconclusive = between about -30% and that limit;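 also: parasites exposed to compound for two days anaerobically before the ATP read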
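Media and compound were dispensed first, then trophozoites at 100 cells/well; plates sat 48 hrs at 37 deg C without oxygen before ATP luminescence reagent was added and read after 15-30 min at room temperature.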
PI4K2A block: qHTS for small molecular inhibitors of PI4K2A. Phosphatidylinositol 4-kinase type 2-alpha (Homo sapiens), Q9BTU6. purified PI4K2A, ADP-Glo luminescence, 1 h; hits give low values. activity change, negative = inhibition, % at 76.9 µM. actives 0.13% (n = 420,000). AID 1346378, 2018; in the data active = activity change below about -50%; inconclusive = mostly about -30% to -49%;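 also: -100% = wells without enzyme as full effect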
Target sequence (Q9BTU6 whole entry, looked up): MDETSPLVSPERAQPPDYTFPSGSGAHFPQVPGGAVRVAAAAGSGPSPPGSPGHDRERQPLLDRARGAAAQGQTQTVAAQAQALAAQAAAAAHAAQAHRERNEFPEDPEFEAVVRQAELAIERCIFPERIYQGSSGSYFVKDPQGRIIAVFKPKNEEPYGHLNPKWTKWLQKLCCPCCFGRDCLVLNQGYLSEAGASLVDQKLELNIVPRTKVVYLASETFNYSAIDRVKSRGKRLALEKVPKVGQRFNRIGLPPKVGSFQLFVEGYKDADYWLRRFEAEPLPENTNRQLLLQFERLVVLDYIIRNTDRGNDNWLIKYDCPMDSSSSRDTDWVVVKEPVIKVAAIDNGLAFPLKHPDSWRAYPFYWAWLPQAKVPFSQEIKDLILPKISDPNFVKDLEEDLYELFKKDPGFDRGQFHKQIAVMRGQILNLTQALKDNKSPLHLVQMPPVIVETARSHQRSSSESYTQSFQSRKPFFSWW
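In this quantitative HTS, ADP production by PI4K2A was quantified luminescently after 1 h at ambient temperature; 100 microM adenosine served as plate-quality control.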
KB-V1 cytotox: qHTS assay for MDR1-selective chemotherapeutics: Primary screen using the drug-selected MDR subline cells KB-V1 | actives 3.4% (n = 400,000) | Potency, µM (highest dose often 46.1 µM), usual class: cytotoxic | KB-V1 MDR cells viability, CellTiter-Glo, 72 h; also: potency is read from the fitted curve at half-maximal effect; nearly all actives have a fitted effect of over 60% in size
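Cells of the MDR subline KB-V1 are plated, dosed with compound at multiple concentrations, and incubated 72 h at 37 degrees C; CellTiter-Glo is then added and luminescence read after 10 min.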
A549 viability: Nrf2 qHTS screen for inhibitors: counterscreen for cytotoxicity. A549 ARE-Fluc cells, CellTiter-Fluor viability, 18-24 h. Potency, µM (highest dose often 46 µM), without a hit: at the top dose activity change, negative = cytotoxicity, hits mostly inhibitors. actives 0.16% (n = 390,000); also: potency is read from the fitted curve at half-maximal effect
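A549 ARE_Fluc cells in 5% FBS OPTI-MEM were exposed to compounds in concentration-response for 18-24 h at 37 deg C. Viability was read by CellTiter-Fluor fluorescence (Ex 405/Em 525) after 30 min, before the luciferase read.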
Nrf2 inh: Nrf2 qHTS screen for inhibitors; A549 ARE-Fluc reporter, luciferase luminescence, 18-24 h; Potency, µM (titrated, usually from 46 µM), without a hit: at the highest dose activity change, negative = inhibition, most hits filed as inhibitors; actives 2.1% (n = 360,000); AID 504444, 2011; also: potency is read from the fitted curve at half-maximal effect; nearly all actives have a fitted effect of over 60% in size
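In this cell-based qHTS, ARE-driven firefly luciferase in A549 cells reports Nrf2 activity; the luminescent signal after BugLite lysis is the measured value, with a prior CellTiter-Fluor read for cell health.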
KB-3-1 tox: qHTS assay for MDR1-selective chemotherapeutics: Primary screen using the parental adenocarcinoma cell KB-3-1; Potency, µM (highest dose often 46.1 µM), usual class: cytotoxic; KB-3-1 viability, CellTiter-Glo ATP luminescence, 72 h; actives 1.4% (n = 400,000); also: potency is read from the fitted curve at half-maximal effect; nearly all actives have a fitted effect of over 60% in size
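Multi-concentration cytotoxicity screen in KB-3-1 cells grown in DMEM lacking phenol red with 10% FBS. After 72 h at 37 °C with compound, ATP-dependent luminescence was recorded.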
Numbers without * were called inactive. Only some compounds are listed: those with a hit (about 5.7% of all), similar ones and a draw of the others. Unless noted, calls follow the shape of the dose curve; as a rule, active = well fitted curve in the direction sought with a large enough effect; inconclusive = small, poorly fitted or top-dose-only effect, or another doubt; inactive = no such curve, though single readings can be large; an effect the other way counts as inactive or inconclusive. Unless noted, % is scaled to controls: 0 for no effect and ±100 for the full control effect.

What do the screens show for `CCN(CC)C(=O)c1ccc(NC(=O)CCn2nc(-c3ccc(Cl)cc3)c3ccccc3c2=O)cc1`?
PI4K2A block: 0; KB-V1 cytotox: inactive; A549 viability: -15%; Nrf2 inh: 26µM*; KB-3-1 tox: inactive

Results for CC(C)NCC(O)c1ccc(C2CCCC2)cc1 (stereo not given) ?
Giardia kill: 9; PI4K2A block: 1; KB-V1 cytotox: 23µM*; A549 viability: 0%; Nrf2 inh: 5%; KB-3-1 tox: inactive

How did COCCOC(=O)c1c(N)n(Cc2ccc(OC)cc2)c2nc3ccccc3nc12 do in these assays?
Giardia kill: 3; PI4K2A block: 5; KB-V1 cytotox: inactive; A549 viability: -13%; Nrf2 inh: -8%; KB-3-1 tox: inactive

What do the screens show for `O=C(c1ccccc1)C(CN1CCCC1)c1ccccc1` (stereo not given)?
Giardia kill: inconclusive; PI4K2A block: 34; KB-V1 cytotox: 5.2µM*; A549 viability: -11%; Nrf2 inh: inconclusive; KB-3-1 tox: 5.2µM*

Results for O=C(CN1CCN(S(=O)(=O)c2cc(Br)ccc2Br)CC1)NCc1ccccc1Cl ?
Giardia kill: -7; PI4K2A block: -1; KB-V1 cytotox: 3.7µM*; A549 viability: -15%; Nrf2 inh: inconclusive; KB-3-1 tox: inactive

What do the screens show for `CCN1CCN(Cc2cc(Br)ccc2O)CC1`?
Giardia kill: 4; PI4K2A block: -3; KB-V1 cytotox: inactive; A549 viability: 4%; Nrf2 inh: 24%; KB-3-1 tox: inactive

What do the screens show for `COc1cccc(-n2cnc3sc(-c4ccccc4)cc3c2=O)c1`?
Giardia kill: -8; PI4K2A block: 3; KB-V1 cytotox: inactive; A549 viability: 2%; Nrf2 inh: inconclusive; KB-3-1 tox: inactive

Results for COc1ccc2cc1Oc1ccc(cc1)C[C@H]1c3cc(c(OC)cc3CCN1C)Oc1c(OC)c(OC)cc3c1[C@@H](C2)N(C)CC3 ?
Giardia kill: 17; PI4K2A block: 4; KB-V1 cytotox: inactive; A549 viability: -19%; Nrf2 inh: 6%; KB-3-1 tox: inactive

What do the screens show for `Cc1nc2c(=O)n(C)c(=O)nc-2n(C)n1`?
Giardia kill: -107*; PI4K2A block: -55*; KB-V1 cytotox: 6.5µM*; A549 viability: 1.6µM*; Nrf2 inh: 2.3µM*; KB-3-1 tox: 5.2µM*

How did C[C@]12CC[C@H](O)CC1=CCC1C2CC[C@@]2(C)C1C[C@@H]1CC(=O)O[C@@H]12 (stereo not given in full) do in these assays?
Giardia kill: -7; PI4K2A block: -7; KB-V1 cytotox: inactive; A549 viability: 3%; Nrf2 inh: 18µM*; KB-3-1 tox: inactive

How did c1cc2ccc3cccc4ccc(c1)c2c34 do in these assays?
PI4K2A block: inactive

How did CC1CCC(C(C)C)C(OC(=O)Cn2c(COc3ccccc3)[n+](C)c3ccccc32)C1 (stereo not given) do in these assays?
Giardia kill: 7; PI4K2A block: 4; KB-V1 cytotox: inactive; A549 viability: inconclusive; Nrf2 inh: inconclusive; KB-3-1 tox: 23µM*

How did CCC(=O)OC1CCC2C3CCC4CC(=O)C=CC4(C)C3CCC12C (stereo not given) do in these assays?
Giardia kill: -8; PI4K2A block: 14; KB-V1 cytotox: 5.8µM*; A549 viability: -4%; Nrf2 inh: inconclusive; KB-3-1 tox: 10µM*

Results for Cc1nnc2n1-c1sc(CCC(=O)N3CCOCC3)cc1C(c1ccccc1Cl)=NC2 ?
PI4K2A block: -2

How did Cc1cc2c(cc(C(=O)N3CCC(C(=O)NC4CCCC4)CC3)n2Cc2c(F)cccc2Cl)o1 do in these assays?
Giardia kill: 7; PI4K2A block: -3; KB-V1 cytotox: inconclusive; A549 viability: -22%; Nrf2 inh: 16µM*; KB-3-1 tox: inactive

What do the screens show for `O=P(O)(O)Cc1ccccc1OP(=O)(c1ccccc1)c1ccccc1`?
Giardia kill: 4; PI4K2A block: -6; KB-V1 cytotox: 23µM*; A549 viability: 1%; Nrf2 inh: 12%; KB-3-1 tox: inactive

Results for COc1ccc(C(=O)NCCn2cc(SCc3ccc(C(F)(F)F)cc3)c3ccccc32)cc1OC ?
PI4K2A block: 6; KB-V1 cytotox: inactive; A549 viability: -20%; Nrf2 inh: 18µM*; KB-3-1 tox: inactive

Results for CC(C)(C)N1CC(C(=O)c2ccccc2)C1c1ccccc1 (stereo not given) ?
Giardia kill: 5; PI4K2A block: 0; KB-V1 cytotox: 16µM*; A549 viability: 1%; Nrf2 inh: 7%; KB-3-1 tox: inactive

How did COc1ccc(Cl)cc1NC(=O)CN1C(=O)CN=C(c2ccccc2)c2cc(Cl)ccc21 do in these assays?
PI4K2A block: -1; KB-V1 cytotox: inconclusive; A549 viability: 0%; Nrf2 inh: inconclusive; KB-3-1 tox: inconclusive

Results for O=C(CN1CCCC1)c1ccccc1 ?
KB-V1 cytotox: inactive; KB-3-1 tox: inactive

Results for CC(Cc1ccccc1Sc1ccccc1)N(C)C (stereo not given) ?
Giardia kill: 2; PI4K2A block: -1; KB-V1 cytotox: inactive; A549 viability: 0%; Nrf2 inh: 3%; KB-3-1 tox: inactive

Results for NC1=C(Br)C(=O)c2ccccc2C1=O ?
Giardia kill: inconclusive; PI4K2A block: -18; KB-V1 cytotox: 12µM*; A549 viability: inconclusive; Nrf2 inh: inconclusive; KB-3-1 tox: inconclusive

Results for C[C@H]1CC2C3CC=C4C[C@@H](O)CC[C@]4(C)C3CC[C@]2(C)[C@H]1O (stereo not given in full) ?
Giardia kill: 15; PI4K2A block: 4; KB-V1 cytotox: 18µM*; A549 viability: -2%; Nrf2 inh: -13%; KB-3-1 tox: inactive

How did CC(C)(C)NC(=O)C1CN=C(c2ccccc2)c2cc(Cl)ccc2N1C(=O)C1CCC1 (stereo not given) do in these assays?
PI4K2A block: 6

What do the screens show for `O=[N+]([O-])c1cc(C(F)(F)F)c(Cl)c([N+](=O)[O-])c1Nc1ncc(C(F)(F)F)cc1Cl`?
KB-V1 cytotox: inconclusive; KB-3-1 tox: 1.5µM*

How did COC(=O)c1ccccc1-n1c(C)nc2ccccc2c1=O do in these assays?
Giardia kill: -6; PI4K2A block: -4; KB-V1 cytotox: inactive; A549 viability: -19%; KB-3-1 tox: inactive

Assay outcomes deposited in PubChem BioAssay by National Center for Advancing Translational Sciences (NCATS).
